# Screen size: about 410,000 compounds; about 1,200 (0.29%) were called active. Another 2% or so got no clear call; they are omitted. For the sample, actives were picked, then their nearest neighbours and some compounds at random. Values without a mark were called inactive. Calls follow the shape of the dose curve; as a rule, active = well fitted activation curve with a large enough effect; inconclusive = small, poorly fitted or top-dose-only effect; inactive = flat fitted curve, though single readings scatter.
# Test: qHTS of Nrf2 Activators; also: nearly all actives have a fitted effect of over 65% in size; as to activation: % of control where 0% means no effect
# Conditions: AREc32 ARE-luciferase reporter (MCF7-derived line), luminescence, 24 h; series mostly up to 46.1 µM; activation: at the top concentration
# From the text: Many diseases have some form of oxidative stress injury and ties to inflammation, causing a host of problems for the patient. The antioxidant response element (ARE) plays an important role in alleviating the harmful effects of oxidative stress. The antioxidant response element (ARE) is a transcriptional regulatory element involved in the activation of genes coding for a number of antioxidant proteins and detoxifying enzymes. These enzymes work in concert to protect tissues from oxidative insults and chemical toxicities in human hepatocytes and immune cells. The protective effects of ARE activation are primarily triggered through Nrf2 (NF-E2-related factor) binding to and activating AREs. It is known that Nrf2 controls the production of over 250 antioxidant and detoxification proteins (Hu et al., 2006), thereby protecting tissues by increasing cellular antioxidant content and suppressing inflammatory signaling pathways. The transcription factor Nrf2 is a central link between oxidative chemicals, such as phenolic antioxidants and electrophilic compounds, and the activation of ARE. Nrf2 levels are constitutively low as a consequence of its interaction with Keap1, which targets its degradation (Zipper and Mulcahy, 2002). Electrophiles react with key cysteine residues in Keap1, releasing Nrf2 and allowing its translocation to the nucleus. Once within the nucleus, Nrf2 complexes with coactivators such as p300, and binds to the AREs to induce gene transcription of cytoprotective enzymes, resulting in the prevention of toxicity. Activation of Nrf2 protects tissues by increasing cellular antioxidant content and suppressing inflammatory signaling pathways. Identifying novel and potent Nrf2 activators by using the AREc32 cell line to detect ARE activation by small molecules will lead to the identification and development of probes to study protective pathways in multiple tissues. These specific probes are essential to study the ARE pathway, and eventually to determine whether this pathway does activate genes that could protect against a host of diseases, including cardiovascular diseases, obesity, diabetes, Alzheimer's, and Parkinson's disease.
# This project's aim is to identify novel and potent Nrf2 activators by using the AREc32 cell line to detect ARE activation by small molecules, which will lead to the identification and development of probes to study the ARE pathway.
# NIH Chemical Genomics Center [NCGC]
# NIH Molecular Libraries Probe Centers Network [MLPCN]
# Assay Submitter (PI): Curtis Klaassen, University of Kansas Medical Center
# 5 uL of 1000 cells/well of AREc32_Fluc cells are seeded into 1536-well plate in OPTI-MEM medium with 5% FBS. The plates are incubated overnight at 37 deg C with 5% CO2. Then through pin tool transfer, 23 nL of compounds are added to each well before a 24 hr incubation at 37 deg C with 5% CO2. After the addition of 2.5 uL of Steady-Glo. the plates are kept at RT for 30 min, before they are read on the ViewLux.
# Potency is read from the fitted curve at half-maximal effect.
SMILES,activation,Potency
CCNc1nc2[nH]c(=O)c3c(c2s1)OC(N)=C(C#N)C3c1cccs1 (stereo not given),2.92%,–
Cc1cccc(Cn2cccc(C(=O)Nc3ccc4c(c3)OCCO4)c2=O)c1,-0.518%,–
Cc1ccc(-n2c(/C=C/c3cccc(C(F)(F)F)c3)nc3ccccc3c2=O)cc1,3.6%,–
N#CC1=C(N)Oc2c(c(=O)oc3ccccc23)C1c1ccccc1OC(=O)c1cccs1 (stereo not given),–,11.2 µM (active)
COc1ccc(C2C=C(C)Oc3c2c(=O)oc2ccccc32)cc1OC (stereo not given),-1.49%,–

# From PubChem BioAssay AID624171 (National Center for Advancing Translational Sciences (NCATS), 2012)
